# Assay outcomes from PubChem BioAssay.
# Rows were chosen to be rich in hits. Some 2.3% of all compounds tested hit in one or more screens of this group.
# FUS suppressor – rescues growth of FUS-expressing yeast; S. cerevisiae FUS-expressing, growth rescue, OD600, 24 h; Potency, µM (series often up to 76.6 µM), hits mostly activators; hit rate 0.24% among 390,000; AID 1347120;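 note: potency is the fitted concentration of half-maximal effect; plate controls were DMSO vehicle for no effect and reference control for full effect; nearly all actives have a fitted effect of over 55% in size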
#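 Yeast expressing FUS under galactose induction, OD 0.005 in 2% galactose medium; compounds in a dilution series, 24 h at 30C. Growth rescue by absorbance at 600 nm; CP55940 positive control, DMSO negative.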
# TRPV1 agonist – activates the human vanilloid receptor TRPV1. TRPV1-expressing cells, Fluo-8 calcium influx, agonist mode. activation, % at 8.33 µM. hit rate 0.19% among 320,000; in the data active = activation above about 80%; inconclusive = between about 30% and that limit; note: 0% is about no effect
#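 Cells expressing TRPV1 were dye-loaded with Fluo-8 and read kinetically: 10 s baseline, 3 min after compound (agonist portion), then 2 min after EC20 capsaicin (allosteric enhancer portion). Calcium-bound dye fluorescence at 480/520 nm.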
# Giardia kill – kills Giardia lamblia; activity change, % at 7.66 µM, hits read low; Giardia lamblia trophozoite viability; AID 540267; hit rate 0.15% among 340,000; in the data active = activity change below about -80%; inconclusive = between about -30% and that limit;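 note: parasites exposed to compound for two days anaerobically before the ATP read; % is set by controls: 0 for no effect and ±100 for the full control effect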
#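 Anaerobic 48 hrs incubation at 37 deg C of 100 trophozoites/well with test compounds; ATPLite 1-Step luminescence, 15-30 min RT, reports cellular ATP as viability.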
# ELG1 DNA repair – inhibitors of ELG1-dependent DNA repair in HEK293T cells. HEK293T ELG1-luciferase reporter, luminescence, 16 h; DNA damage induced by 5-fluorouridine. Potency, µM (top dose mostly 46.1 µM), for inactives: top-dose activity change, negative = inhibition, most hits filed as inhibitors. hit rate 2.3% among 330,000; note: potency is the fitted concentration of half-maximal effect; % is set by controls: 0 for no effect and ±100 for the full control effect; nearly all actives have a fitted effect of over 55% in size
#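 Overnight (16 hr) co-exposure of 2,000 cells/well to 5-fluorouridine and compound at 37 °C preceded detection. Luciferase was quantified via ONE-Glo luminescence; loss of signal denotes inhibition.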
# TRPV1 PAM – potentiators of human vanilloid receptor 1 (TRPV1). TRPV1-expressing cells, Fluo-8 calcium influx, capsaicin EC20 potentiation. hit rate 0.02% among 320,000. potentiation, % at 8.33 µM; in the data active = potentiation above about 80%; inconclusive = between about 30% and that limit; note: 0% is about no effect
#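 Fluo-8 calcium influx in TRPV1-expressing cells, kinetic read (ex 480/em 520 nm). Compound added and read 3 min for agonist activity, followed by capsaicin at EC20 final and 2 min further read for enhancement.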
# * marks the source's active call; other numbers are inactive results; i = inactive; ? = inconclusive; nt = no result shown. Unless noted, calls come from the whole dose curve; as a rule, active = well fitted curve in the direction sought with a large enough effect; inconclusive = small, poorly fitted or top-dose-only effect, or another doubt; inactive = no such curve, though single readings can be large; an effect the other way counts as inactive or inconclusive.
SMILES,FUS suppressor,TRPV1 agonist,Giardia kill,ELG1 DNA repair,TRPV1 PAM
Cc1nnc(N2CCC(C(=O)N3CCCCC3)CC2)c2nn(-c3ccccc3)c(C)c12,i,nt,nt,nt,nt
CSc1ccc(/C=C/C(=O)Nc2ccccc2)cc1,i,89.7*,?,?,3.8
Cc1ccc(/C=N/N2CCN(c3ccccc3)CC2)cc1,i,0.8,-10.5,?,-0.4
Cc1cc(N2CCN(S(=O)(=O)c3ccc(Cl)cc3)CC2)c2ccccc2n1,i,-2.6,7.2,23.1µM*,0.1
O=C(Nc1ccc2c(c1)CCCN2C(=O)c1cccs1)c1cccc(C(F)(F)F)c1,i,nt,nt,nt,nt
Cc1cc(C)c2cc(CN(CCO)C(=O)Nc3ccc(Cl)cc3)c(=O)[nH]c2c1,i,2.0,3.3,18.4µM*,-7.0
COc1ccc(Cn2c(SCC(=O)N3CCN(c4ccc(F)cc4)CC3)nc3ccccc32)cc1,i,nt,nt,nt,nt
Nn1c(SCC(=O)Nc2nccs2)nnc1-c1cc(-c2ccc(F)cc2)n[nH]1,i,nt,nt,nt,nt
c1ccc(-c2nnc(N3CCN(c4ccccn4)CC3)c3ccccc23)cc1,?,-4.9,41.8,13µM*,5.5
N#CC1=C2SCN(Cc3ccco3)CN2C(=O)CC1c1ccc(Cl)cc1 (configuration not stated),20µM*,-1.8,-6.2,-0.3%,-0.7
Cc1oc(-c2ccc(F)cc2)nc1CN1CCCC(C(=O)N2CCOCC2)C1 (configuration not stated),i,?,-15.6,13.5%,-21.3
Cc1ccc(-c2nc3scc(CCNC(=O)c4cccc(Br)c4)n3n2)cc1,i,nt,nt,nt,nt
Cn1nc(C(F)(F)F)cc1C(=O)Nc1ccc(-c2ccno2)cc1,i,?,-3.1,13µM*,-13.4
Cc1cc(C)c(C(=O)/C=C/c2ccc3c(c2)OCO3)c(=O)[nH]1,i,-0.8,22.2,?,1.8
CNC1=C(N(C(C)=O)c2ccc(Br)cc2)C(=O)c2ccccc2C1=O,i,4.1,-21.0,3.66µM*,19.8
COc1ccc(C(=O)NCCC2=CCCCC2)cc1[N+](=O)[O-],i,88.1*,-8.6,?,-25.6
COc1ccc(OC)c(-c2csc(NC(=O)Cc3ccccc3OC)n2)c1,i,1.2,-6.7,-8.7%,20.3
COc1ccccc1C(O)c1nccn1Cc1ccccc1 (configuration not stated),nt,nt,4.7,nt,nt
Cn1c(C(=O)NCc2cccc(F)c2)cc2cc(S(=O)(=O)N3CCCCC3)ccc21,i,nt,nt,nt,nt
O=C(Nc1ccc(F)cc1)c1cc(S(=O)(=O)N2CCOCC2)cs1,i,?,-4.7,-18.1%,-7.0
COc1ccc(NC(=O)CC2C(=O)N(c3ccc(C)cc3)C(=O)N2Cc2cccnc2)cc1 (configuration not stated),i,nt,nt,nt,nt
CCC(C)(C)NC(=O)C(c1ccc(OC)cc1)N(Cc1cccs1)C(=O)CCC(=O)Nc1cc(C)on1 (configuration not stated),i,-2.7,1.5,18.4µM*,15.9
Cc1cc2cc(CCNC(=O)c3c(-c4ccccc4Cl)noc3C)c(=O)[nH]c2cc1C,nt,-2.1,nt,13µM*,4.7
CC(=O)c1ccc(N2CCN(C(=O)c3nn(Cc4ccccc4)c(=O)c4ccccc34)CC2)cc1,?,2.2,-5.2,9.2µM*,27.5
CN(C)S(=O)(=O)c1cccc(N=c2scc(-c3ccc4c(c3)NC(=O)CO4)n2CC2CCCO2)c1 (configuration not stated),?,-1.1,-9.1,23.1µM*,7.5
CC(=O)N1c2ccc(S(=O)(=O)NCC3CCC(C(=O)Nc4cccc(F)c4)CC3)cc2CC1C (configuration not stated),i,nt,nt,nt,nt
NC(=O)c1cccc(-c2cnc3c(Nc4cccc(OC(F)(F)C(F)F)c4)nccn23)c1,i,nt,nt,nt,nt
O=C(c1c2c(nc3ccccc13)C(=O)N(C1CCCCC1)C2)N1CCN(c2ccc(F)cc2)CC1,i,nt,nt,nt,nt
COc1ccc(/C=N/OCC(=O)N=Nc2c(O)[nH]c3ccc(Br)cc23)cc1OC,i,-5.5,-10.7,13µM*,3.3
COc1ccc(N2CCN(CC(=O)c3ccccc3)CC2)cc1,i,0.6,12.0,3.1%,3.2
